Measurements taken from PubChem BioAssay AID1259417 (TB Discovery Research, Infectious Disease Research Institute, 2018).
Screen size: about 1,100 compounds; about 760 (69%) were called active. How the calls were made is not given here. So high a share suggests a set chosen from earlier hits. Some of the results follow.

Assay: M. tuberculosis growth inhibition, HTS (AID 1259417);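 further: bacteria grown with compound for 5 days at 37 °C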
Settings: stronger effect = higher value, concentration not given here
[1] = M. tuberculosis DsRed fluorescence growth inhibition
[2] = M. tuberculosis growth inhibition

Compound: COc1ccc(C)cc1NC(=O)c1ccc(Cc2ccc(C)cc2)o1
- inhibition [1]: 98.3% (active)
- inhibition [2]: 101%

Compound: COC(=O)Cc1c(C)c2ccc(OCC(=O)OCc3ccccc3)c(C)c2oc1=O
- inhibition [1]: 4.42% (active)
- inhibition [2]: 54%

Compound: CC(C)CC(=O)NC(c1ccc(Cl)cc1Cl)c1c(O)ccc2ccccc12 (stereo not drawn)
- inhibition [1]: 5.28% (inactive)
- inhibition [2]: 21%

Compound: CCc1nc2ccccc2n1CCCOc1ccccc1
- inhibition [1]: 100% (active)
- inhibition [2]: 101%

Compound: COC(=O)CSc1nnc(-c2ccc(OC)cc2OC)o1
- inhibition [1]: 85.8% (active)
- inhibition [2]: 94.2%

Compound: Cc1cccc(-n2nc([N+](=O)[O-])c(=NCCC3=CCCCC3)n2O)c1
- inhibition [1]: 101% (active)
- inhibition [2]: 54.8%

Compound: CS(=O)(=O)Nc1cccc(C2=NN(c3nc(-c4ccccc4)c4cc(Cl)ccc4n3)C(c3ccco3)C2)c1 (stereo not drawn)
- inhibition [1]: 7.39% (inactive)
- inhibition [2]: -23.7%

Compound: CCN(CC)c1ccc(NC(=S)NCCc2ccc(OC)c(OC)c2)cc1
- inhibition [1]: 91.5% (active)
- inhibition [2]: 100%

Compound: COc1ccc(OC)c(NC(=O)c2cc3cc(Br)ccc3oc2=O)c1
- inhibition [1]: 9.39% (active)
- inhibition [2]: 46.5%

Compound: Cc1ccc(Cn2c(=N)n(CC(O)c3ccc(Cl)c(Cl)c3)c3ccccc32)cc1 (stereo not drawn)
- inhibition [1]: 99.8% (active)
- inhibition [2]: 98.9%

Compound: COC(=O)COc1cccc(NC(=O)COc2ccccc2)c1
- inhibition [1]: 50% (active)
- inhibition [2]: 64.5%

Compound: CC1CCCN(c2ccc([N+](=O)[O-])s2)C1 (stereo not drawn)
- inhibition [1]: 97.6% (active)
- inhibition [2]: 99.3%

Compound: O=C(CSc1ccc(Cl)cc1)Nc1ccc(Br)cn1
- inhibition [1]: 2.64% (active)
- inhibition [2]: 38%

Compound: COc1cccc(C(=O)Nc2sc3c(c2C(N)=O)CCCCCC3)c1
- inhibition [1]: -2.93% (inactive)
- inhibition [2]: -15.5%

Compound: CNc1nc(N2CCc3ccccc32)ncc1F
- inhibition [1]: 100% (active)
- inhibition [2]: 99.7%

Compound: Cc1ccc(-c2nnc(NC(=O)c3ccccc3Cl)o2)c(C)c1
- inhibition [1]: 24.1% (active)
- inhibition [2]: 62.8%

Compound: Cc1cccc(-c2nsc(SCC(=O)NCC3CCCO3)n2)c1 (stereo not drawn)
- inhibition [1]: 94.3% (active)
- inhibition [2]: 76.8%

Compound: O=C(Nc1nc(SCc2ccc(F)cc2)ns1)c1cc(F)c(F)cc1Cl
- inhibition [1]: 7.63% (inactive)
- inhibition [2]: 5.06%

Compound: CC(Nc1nc(N2CCCCC2)nc2ccccc12)c1ccccc1 (stereo not drawn)
- inhibition [1]: 98.6% (active)
- inhibition [2]: 98.9%

Compound: CCC(C)NC(=O)c1ccc(NC(=O)C2(c3ccccc3)CCCC2)cc1 (stereo not drawn)
- inhibition [1]: 31.9% (active)
- inhibition [2]: 42.8%

Compound: CCOC(=O)N1CCN(C(=O)CSc2nnc(-c3cc(OC)cc(OC)c3)o2)CC1
- inhibition [1]: 24.7% (inactive)
- inhibition [2]: 11.7%

Compound: Oc1cccc(Nc2nc(NCc3ccccc3)c3ccccc3n2)c1
- inhibition [1]: -1.72% (inactive)
- inhibition [2]: -16.1%

Compound: COC(=O)c1c(NC(=O)c2cccc(OC)c2)sc2c1C(C(=O)OC)CC2 (stereo not drawn)
- inhibition [1]: 1.52% (inactive)
- inhibition [2]: -13.4%

Compound: Cn1ccnc1C(O)c1cc(C(C)(C)C)c(O)c(C(C)(C)C)c1 (stereo not drawn)
- inhibition [1]: 22.8% (inactive)
- inhibition [2]: 28.3%

Compound: Cc1cc(C)cc(NC(=O)COc2cccc(C=O)c2)c1
- inhibition [1]: 4.11% (inactive)
- inhibition [2]: 13.2%

Compound: COC(=O)c1c2c(n3ccc(C)cc13)C(=O)c1ccccc1C2=O
- inhibition [1]: 99.2% (active)
- inhibition [2]: 98.8%

Compound: O=C(NCCSc1c(-c2ccccc2)[nH]c2ccccc12)c1cc2ccccc2oc1=O
- inhibition [1]: -6.27% (inactive)
- inhibition [2]: -5.81%

Compound: CCOC(=O)CSc1nnc(-c2ccc([N+](=O)[O-])cc2)o1
- inhibition [1]: 95.7% (active)
- inhibition [2]: 95.6%

Compound: O=C(CSc1nnc(SCc2cccc3ccccc23)s1)Nc1ccccc1F
- inhibition [1]: 3.26% (active)
- inhibition [2]: 43.1%

Compound: OC(COCCC12CC3CC(CC(C3)C1)C2)CN1CCc2ccccc2C1 (stereo not drawn)
- inhibition [1]: 1.19% (inactive)
- inhibition [2]: 10.3%

Compound: CCCCNC(=O)c1cc2n(n1)C(C(F)(F)F)CC(c1ccccc1)N2 (stereo not drawn)
- inhibition [1]: 95.4% (active)
- inhibition [2]: 91.8%

Compound: CC(Sc1nnc(N)s1)C(=O)Nc1nc2c(s1)CCCC2 (stereo not drawn)
- inhibition [1]: 18.7% (inactive)
- inhibition [2]: 26%

Compound: O=C(Nc1nnc(-c2cc(Cl)ccc2Cl)o1)c1ccc(Cl)s1
- inhibition [1]: -4.8% (inactive)
- inhibition [2]: -10.4%

Compound: CCOC(=O)c1c(NC(=S)NC2CCN(Cc3ccccc3)CC2)sc(C)c1-c1ccccc1
- inhibition [1]: 21.1% (inactive)
- inhibition [2]: -12.2%

Compound: COc1ccc(C(=O)Nc2cc(OC)c(NC(=O)c3ccco3)cc2OC)cc1
- inhibition [1]: 0.929% (inactive)
- inhibition [2]: -7.24%

Compound: Cc1cccc(C(=O)Nc2sc3c(c2C(=O)N2CCCC2)CCC3)c1
- inhibition [1]: -0.854% (inactive)
- inhibition [2]: -7.24%

Compound: Clc1ccc(OCc2ccccc2Cl)c(CNC2CCCCC2)c1
- inhibition [1]: 99.2% (active)
- inhibition [2]: 99.3%

Compound: Cc1ccnc(NC(=O)COc2ccc([N+](=O)[O-])cc2)c1
- inhibition [1]: -0.546% (inactive)
- inhibition [2]: 11.9%

Compound: CCN(CC)CCn1c(=N)n(CC(O)COc2ccc(Cl)cc2Cl)c2ccccc21 (stereo not drawn)
- inhibition [1]: 100% (active)
- inhibition [2]: 98%

Compound: Nc1nnc(Sc2ncccc2[N+](=O)[O-])s1
- inhibition [1]: 98.8% (active)
- inhibition [2]: 98.6%

Compound: CCc1nc2sc(C(=O)NCc3ccc(F)cc3)c(N)c2c(C(F)(F)F)c1C
- inhibition [1]: 41.1% (active)
- inhibition [2]: 20.9%

Compound: CCC(=Nc1ccccc1O)C1=C(O)CC(c2ccccc2)CC1=O (stereo not drawn)
- inhibition [1]: 98.9% (active)
- inhibition [2]: 98.8%

Compound: CC(NCC(O)COc1ccccc1C(C)(C)C)c1ccccc1 (stereo not drawn)
- inhibition [1]: 61.1% (active)
- inhibition [2]: 48.8%

Compound: COC(=O)c1sccc1NC(=O)c1c(F)c(F)c(F)c(F)c1F
- inhibition [1]: 99.1% (active)
- inhibition [2]: 97.7%
